The results in this text go back to PubChem BioAssay (EPA / NIEHS).

The AC50 is the midpoint of the concentration-response curve, whichever way the signal moves.

SMILES strings stand for the structures. Values joined by “and” are separate entries in the source; they are usually repeats but may differ in a detail not shown here. Identical values can stand only once. A structure can be active in one record and inactive in another. Active and inactive are the calls of the source. Rule for the calls: active = hit-call score of the fitted dose curve at least 0.9, where 1 is the maximum; inactive = score below 0.9.

Read-out in this experiment: Vascular cell adhesion molecule 1 (VCAM1), VCAM1 (gene 7412)
Kind of experiment: BSK_hDFCGF_VCAM1: BioMAP Diversity Plus: hDFCGF Assay for Vascular cell adhesion molecule 1 (VCAM1) Biomarker Activity (AID 2283065). The following applies: primary human foreskin fibroblasts; actives raise or lower the signal. As to the method:
BSK_hDFCGF is a cell-based, multiplexed-readout assay that uses foreskin fibroblast, a human skin primary cell, with measurements taken at 24 hours after chemical dosing in a 96-well plate.BSK_hDFCGF_VCAM1 is an assay component measured in the BSK_hDFCGF assay. It measures VCAM-1 antibody related to regulation of gene expression using ELISA technology.Data from the assay component BSK_hDFCGF_VCAM1 was analyzed into 1 assay endpoint. This assay endpoint, BSK_hDFCGF_VCAM1, was analyzed with bidirectional fitting relative to DMSO as the negative control and baseline of activity. Using a type of binding reporter, gain or loss-of-signal activity can be used to understand changes in the signaling as they relate to the gene VCAM1. Furthermore, this assay endpoint can be referred to as a primary readout, because this assay has produced multiple assay endpoints where this one serves a signaling function. To generalize the intended target to other relatable targets, this assay endpoint is annotated to the cell adhesion molecules intended target family, where the subfamily is Immunoglobulin CAM.
The levels of cell surface (or secreted, indicated by the prefix "s") biomarker endpoints were measured by ELISA. Overt cytotoxicity to cells in confluent adherent cultures (all systems other than the BT system) was assessed by measuring total protein levels using sulforhodamine B (SRB) staining in parallel cultures at the time of biomarker measurements, indicated as SRB endpoints. For proliferation assays for adherent cell types, individual cell types are cultured at sub-confluence and relative cell numbers quantified by SRB staining at time points optimized for each system (48 h: 3C and CASM3C systems; 72 h: BT and HDF3CGF systems; 96 h: SAg system). SRB was performed by staining cells with 0.1% SRB after fixation with 10% TCA and reading wells at 560 nm.Viability and proliferation of PBMC (T cells) was quantified by Alamar Blue reduction for the SAg and BT systems. For PBMC viability (referred to as PBMC Cytotoxicity within the assay endpoint names), cells were plated (75,000/well in a 96-well plate) and then chemical samples added for 1 h before addition of activators, SEB and TSST-1 (20 ng/mL final concentration each). Cells were incubated for 90 h. Then, Alamar Blue (20 uL/well) (Invitrogen, Cat DAL1100) was added for 6 h, and the plates were read with a fluorescence microplate reader at 546/580 nm (excitation/emission). For PBMC proliferation, cells were plated and activated as above but incubated for only 16 h prior to addition of Alamar Blue. Plates were read after 6 h.
As to `Cc1ccccc1[N+](=O)[O-]`, the result was inactive. With `CC#Cc1cc(C)nc(Nc2ccccc2)n1`, the result was inactive. The same measure, in the same setting: then `Cc1ccccc1O`, with “inactive”; and `C[C@]12CCC(=O)C=C1CC[C@@H]1[C@@H]2CC[C@@]2(C)[C@H]1CC[C@]2(C)O`, with “inactive”. On the same count and under the same terms, then `CO/C=C(/C(=O)OC)c1ccccc1COc1cccc(C(F)(F)F)n1`, with “inactive”. With `COc1ccc(O)c(C(C)(C)C)c1`, the outcome was inactive. Still for that read-out and setting: the result for `O=C(O)C(F)(F)C(F)(F)C(F)(F)C(F)(F)C(F)(F)F` reads “inactive”. The same measure, in the same setting: the result for `N#Cc1ccc(N(CC(N)=O)CC(F)(F)F)cc1C(F)(F)F` reads “inactive”. Take `O=C(O)C(F)(F)C(F)(F)C(F)(F)C(F)(F)C(F)(F)C(F)(F)C(F)(F)C(F)(F)F`: the AC50 is 48.5 µM (active) and the outcome was inactive. Turning to `Sc1ccccc1`, the result was inactive. In the case of `NS(=O)(=O)C(F)(F)C(F)(F)C(F)(F)C(F)(F)C(F)(F)C(F)(F)C(F)(F)C(F)(F)F`, the AC50 was 17.3 µM (active) and 9.88 µM (active) and 7.69 µM (active). The same measure, in the same setting: the result for `CCCCCCCCCC[N+](C)(C)CCCCCCCCCC` reads 3.39 µM (active). With `ClC1=C(Cl)[C@]2(Cl)[C@@H]3[C@@H]4C[C@@H]([C@H]5O[C@@H]45)[C@@H]3[C@@]1(Cl)C2(Cl)Cl`, the outcome was inactive. `Clc1ccc(C(c2ccccc2Cl)C(Cl)(Cl)Cl)cc1` (stereo not given): the AC50 is 6.32 µM (active).

As to `CN(C)c1nc(=O)n(C2CCCCC2)c(=O)n1C`, the outcome was inactive.

As to `O=S(=O)(O)C(F)(F)C(F)(F)C(F)(F)C(F)(F)F`, the result was inactive.

For the molecule `Cc1cccc(C)c1N`, the result was inactive. Same read-out and setting: then `CCCCCCCCOC(=O)c1ccccc1C(=O)OCCCCCCCC`, with “inactive”.

`C1CC2OC2CC1C1CO1` (stereo not given): the result was inactive. Turning to `Clc1ccc(Cl)cc1`, the result was inactive.

Regarding `Nn1cnnc1`, the outcome was inactive. On to `ClC1=C(Cl)[C@]2(Cl)[C@@H]3[C@@H](Cl)[C@H]4O[C@H]4[C@@H]3C1(Cl)C2(Cl)Cl`, for which the result was inactive.

As to `CCC(C)(c1ccc(O)cc1)c1ccc(O)cc1`, the AC50 is 20 µM (active).

For the molecule `CCC(=O)O[C@H]1CC[C@H]2[C@@H]3CCC4=CC(=O)CC[C@]4(C)[C@H]3CC[C@]12C`, the AC50 was 31.4 µM (active).

Regarding `Oc1ccc(Cl)cc1Cl`, the outcome was inactive. Still for that read-out and setting: then `CC(C)(O)C(=O)Nc1ccc([N+](=O)[O-])c(C(F)(F)F)c1`, with “inactive”. `CC(c1ccc(O)cc1)(c1ccc(O)cc1)c1ccc(O)cc1`: the AC50 is 8.14 µM (active).

As for `CCCN(CCC)N=O`, the outcome was inactive. In the case of `CCSC(=O)N(CC)C1CCCCC1`, the outcome was inactive. For `Nc1ccc(-c2ccc(N)cc2)cc1`, the result was inactive. As for `CCNc1nc(NC(C)C)nc(SC)n1`, the result was inactive. For the molecule `CCC(C)(CC)c1cc(NC(=O)c2c(OC)cccc2OC)on1`, the result was inactive.

As for `Oc1c(Cl)c(Cl)c(Cl)c(Cl)c1Cl`, the AC50 is 10.2 µM (active) and 4.61 µM (active). `CCOP(=S)(OCC)SCSC(C)(C)C`: the outcome was inactive. Same read-out and setting: the result for `O=C(NC(=O)c1cc(F)c(F)cc1Cl)Nc1cc(F)ccc1N1CCC(C(=O)O)CC1` reads “inactive”. Consider `CCCCCCCCCc1ccc(O)cc1`, for which the AC50 is 13.3 µM (active). Consider `O=NN(c1ccccc1)c1ccccc1`, for which the outcome was inactive. The same measure, in the same setting: then `Cc1cc(O)ccc1Cl`, with “inactive”. For the molecule `CCOCCOC(C)=O`, the outcome was inactive.
